Screening results deposited in PubChem BioAssay by National Center for Advancing Translational Sciences (NCATS).
In the library only some 4.6% were active in any assay of this set; here they are far more common.
NTMT1 inhibitor = Primary qHTS for Inhibitors of N-terminal methyltransferase 1 (NTMT1): MTaseGlo Assay | NTMT1 MTase-Glo SAH luminescence, purified enzyme | Potency, µM (doses to about 114 µM), without a hit: at the highest dose activity change, negative = inhibition, hits mostly inhibitors | 59,000 compounds, 2.5% hits | AID 1645870, 2021;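 also: potency is read from the fitted curve at half-maximal effect; plate controls were DMSO vehicle for no effect and no enzyme for full effect; nearly all actives have a fitted effect of over 65% in size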
HTT-AS act = Primary qHTS for Identification of Small Molecule Activators of Huntingtin-Antisense Promoter Activity | HEK293 HTT-AS promoter firefly luciferase reporter, 24 h; response scale: percent change from vehicle, -100% = no light | Potency, µM (series often up to 57.5 µM), for inactives: at the top dose activity change, positive = activation, actives largely listed as activators | 48,000 compounds, 0.24% hits | AID 1508624, 2021; also: potency is read from the fitted curve at half-maximal effect; nearly all actives have a fitted effect of over 55% in size
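Quantitative HTS used concentration series of up to 57.5 uM final on HEK293 luciferase reporter cells, 24 h at 37 degrees C. Readout was Dual-Glo firefly luminescence.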
DRV1 agonist = qHTS for Agonists of Human Resolvin D1 Receptor DRV1 | Probable G-protein coupled receptor 32 (Homo sapiens), O75388 | CHO-K1 GPR32 beta-arrestin PathHunter luminescence, 90 min; zero percent set by DMSO-only wells | activation, % at 76.9 µM | 48,000 compounds, 2.5% hits | AID 1346428, 2018;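 active = activation of at least 60% and not above a set upper limit, about 1 call in 100 departs from these limits; inconclusive = activation of 40% to 60%, or above that upper limit; inactive = activation under 40%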; also: 0% is about no effect
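Luminescent readout of beta-Gal complementation quantifies ligand-induced beta-arrestin association with GPR32 in CHO-K1 cells; 90 min compound incubation at 37 °C, detection 1 h at room temperature.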
HTT promoter inh = Primary qHTS for Identification of Small Molecule Inhibitors of Huntingtin Promoter Activity; HEK293 HTT promoter firefly luciferase reporter, 24 h; Potency, µM (top dose mostly 57.5 µM), without a hit: at the top dose activity change, negative = inhibition, hits mostly inhibitors; 48,000 compounds, 0.93% hits; also: potency is read from the fitted curve at half-maximal effect; nearly all actives have a fitted effect of over 50% in size
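Luminescence was read after Dual-Glo reagent and a 10 min room-temperature incubation. Values were normalized to vehicle (0% activity) and zero RLU (-100% activity). Reporter HEK293 cells had been exposed to compounds (up to 57.5 uM final) for 24 h.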
Sfp qHTS opt = qHTS Assay for Inhibitos of Bacillus subtilis Sfp phosphopantetheinyl transferase (PPTase): Chemistry Optimization Followup; shares compounds with NTMT1 inhibitor; purified Sfp PPTase enzyme activity, qHTS; Potency, µM (series often up to 114 µM), inactives show at the top dose activity change, negative = inhibition, usual class: inhibitors; 230 compounds, 78% hits; AID 540350, 2011
Bsub HM489 growth = qHTS for Inhibitos of Bacillus subtilis Sfp phosphopantetheinyl transferase (PPTase): Chemistry Optimization Followup in B. Subtilis HM489. shares compounds with NTMT1 inhibitor. B. subtilis HM489 (acpS-) growth, BacTiter-Glo, 5 h. Potency, µM (titrated, usually from 114 µM), for inactives: top-dose activity change, negative = inhibition, hits mostly inhibitors. 220 compounds, 50% hits
Sfp PPTase gel = Gel-Based Assay for Inhibitos of Bacillus subtilis Sfp phosphopantetheinyl transferase (PPTase): Chemistry Optimization Followup; shares compounds with NTMT1 inhibitor; purified Sfp PPTase, gel-based product detection; Potency, µM (titrated, usually from 250 µM), without a hit: at the highest dose activity change, negative = inhibition, most hits filed as inhibitors; 220 compounds, 54% hits; AID 540355, 2011
Sfp inh gel = qHTS Assay for Inhibitors of Bacillus subtilis Sfp phosphopantetheinyl transferase (PPTase): Gel Based Assay; 45 compounds, 90% hits; Potency, µM (series often up to 250 µM), for inactives: at the top dose activity change, negative = inhibition, most hits filed as inhibitors; purified Sfp PPTase, gel-based product detection; AID 602362, 2012; shares compounds with NTMT1 inhibitor
Sfp SAR2 = qHTS Assay for Inhibitors of Bacillus subtilis Sfp phosphopantetheinyl transferase (PPTase): SAR Round 2; shares compounds with NTMT1 inhibitor; purified Sfp enzyme, PPTase activity, qHTS; Potency, µM (top dose mostly 57.1 µM), without a hit: at the top dose activity change, negative = inhibition, actives largely listed as inhibitors; 230 compounds, 87% hits; AID 602370, 2012
hGST A1-1 inh = qHTS Assay for Inhibitors of Bacillus subtilis Sfp phosphopantetheinyl transferase (PPTase): SAR in hGST A1-1 | hGST A1-1 enzyme activity counter-screen, qHTS | 55 tested, under 10 active | Potency, µM (series often up to 114 µM), for the others: top-dose activity change, negative = inhibition, hits mostly inhibitors | shares compounds with NTMT1 inhibitor
HSD17B4 counter = Extended Characterization of HPGD Inhibitors: Counterscreen Against HSD17b4; purified HSD17B4, estradiol/NAD+, NADH fluorescence; shares compounds with NTMT1 inhibitor; 230 compounds, 10% hits; Potency, µM (top dose mostly 57.1 µM), for the others: at the top dose activity change, negative = inhibition, hits mostly inhibitors
ALDH1A1 counter = Extended Characterization of HPGD Inhibitors: Counterscreen Against ALDH1A1. shares compounds with NTMT1 inhibitor. recombinant ALDH1A1, NADH fluorescence, propionaldehyde/NAD+. 230 compounds, 93% hits. Potency, µM (series often up to 57.1 µM), inactives show at the top dose activity change, negative = inhibition, usual class: inhibitors. AID 743195, 2013
Target sequence (P00352 whole entry, looked up): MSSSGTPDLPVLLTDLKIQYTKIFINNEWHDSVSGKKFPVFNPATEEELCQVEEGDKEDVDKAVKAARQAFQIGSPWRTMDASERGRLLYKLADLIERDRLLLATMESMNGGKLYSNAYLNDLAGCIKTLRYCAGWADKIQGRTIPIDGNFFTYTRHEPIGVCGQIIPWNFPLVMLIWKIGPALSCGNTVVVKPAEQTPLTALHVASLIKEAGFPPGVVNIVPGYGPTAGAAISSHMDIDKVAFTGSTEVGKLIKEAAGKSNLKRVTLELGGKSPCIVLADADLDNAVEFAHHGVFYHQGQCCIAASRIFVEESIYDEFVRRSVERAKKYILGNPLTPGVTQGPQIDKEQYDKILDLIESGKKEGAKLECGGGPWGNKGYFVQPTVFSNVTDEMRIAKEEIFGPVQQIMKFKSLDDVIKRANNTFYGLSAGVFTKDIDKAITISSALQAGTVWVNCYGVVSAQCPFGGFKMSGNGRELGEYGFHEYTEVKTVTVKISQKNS
NNMT counter = Counterscreen qHTS for Inhibitors of N-terminal methyltransferase 1 (NTMT1): NNMT MTaseGlo assay; shares compounds with NTMT1 inhibitor; NNMT MTase-Glo luminescence, SAH detection; Potency, µM (titrated, usually from 57.1 µM), for the others: at the highest dose activity, negative = inhibition, most hits filed as inhibitors; 120 compounds, 10% hits; AID 1645878, 2021
Target sequence (P40261 whole entry, looked up): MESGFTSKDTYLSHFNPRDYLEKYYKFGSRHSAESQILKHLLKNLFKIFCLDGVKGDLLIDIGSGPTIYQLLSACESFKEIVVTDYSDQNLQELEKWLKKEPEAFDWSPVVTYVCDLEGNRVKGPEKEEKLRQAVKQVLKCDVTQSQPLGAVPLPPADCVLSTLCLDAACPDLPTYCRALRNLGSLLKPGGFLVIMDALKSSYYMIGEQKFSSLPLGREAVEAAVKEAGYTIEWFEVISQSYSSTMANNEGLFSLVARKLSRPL
* = called active by the depositor; ? = inconclusive; . = no result given; [ ] = remark or other dose. Unless noted, calls follow the shape of the dose curve; as a rule, active = well fitted curve in the direction sought with a large enough effect; inconclusive = small, poorly fitted or top-dose-only effect, or another doubt; inactive = no such curve, though single readings can be large; an effect the other way counts as inactive or inconclusive.

SMILES	NTMT1 inhibitor	HTT-AS act	DRV1 agonist	HTT promoter inh	others
O=C(O)c1ccnc2cc(-c3nc4ccccc4n3CCN3CCCCC3)sc12	-18%[57.5 µM]	.	.	.	NNMT counter=-6%
Cc1[nH]c(/C=C2\C(=O)Nc3cc(-c4ccccc4)ccc32)c(C)c1CCC(=O)O	?	.	.	.	NNMT counter=28%
COCCCNC(=O)CCc1c(C)nc2cc(-c3ccc(Cl)cc3)nn2c1C	-4%	-78%	4	?
O=C1CCCc2cc(S(=O)(=O)Nc3cnccc3C(=O)Nc3nc(-c4ccccc4)cs3)ccc2N1	-16%	.	.	.
C#C[C@]1(O)CC[C@H]2[C@H]3CCc4cc(OC)ccc4[C@H]3CC[C@@]21C	4%[57.5 µM]	?	.	-8%
Cc1cc(C)nc(NC(=S)N2CCN(S(=O)(=O)c3cccc(C(F)(F)F)c3)CC2)c1	?	.	.	.	Sfp qHTS opt=2.4µM*;Bsub HM489 growth=?;Sfp PPTase gel=-29%;Sfp SAR2=0.81µM*;HSD17B4 counter=-18%;ALDH1A1 counter=22µM*
Cc1ccc(NC(=O)N2CCN(c3ccc(Cl)c(Cl)c3)CC2)cc1	1%	-31%	-3	?
Cc1cc2c(c(=O)[nH]1)OC(C(O)CC(C)C)O2 (stereo not given)	-16%	.	.	.	NNMT counter=2%
COc1cc(NC(=S)N2CCN(c3cccc(C(F)(F)F)c3)CC2)nc2ccccc12	?	.	.	.	Sfp qHTS opt=1.9µM*;Bsub HM489 growth=47µM*;Sfp PPTase gel=0.79µM*;Sfp SAR2=0.65µM*;HSD17B4 counter=-57%;ALDH1A1 counter=5.4µM*
Cc1cc(-c2ccccc2)n2ncc(C(=O)Nc3ccc(Cl)c(Cl)c3)c2n1	13%	.	.	.
Cc1cc(C)nc(NC(=S)N2CCN(c3ccc(Cl)cc3Cl)CC2)c1	.	.	.	.	Sfp qHTS opt=1.2µM*;Bsub HM489 growth=8.3µM*;Sfp PPTase gel=3.2µM*;Sfp inh gel=3.8µM*;Sfp SAR2=1µM*;hGST A1-1 inh=2.4µM*;HSD17B4 counter=5%;ALDH1A1 counter=17µM*
COc1cc(O)cc(O[C@@H]2O[C@H](CO)[C@@H](O[C@@H]3OC[C@](O)(CO)[C@H]3O)[C@H](O)[C@H]2O)c1OC	11%[29.8 µM]	.	.	.
COc1ccc(C2Nc3ccccc3C(=O)N2Cc2ccco2)cc1COc1ccccc1 (stereo not given)	1%	.	.	.
CC[N+]1(C/C2=C/CCCCCC2)CCC(NC(=O)C2c3cc(Cl)ccc3Oc3ccc(Cl)cc32)CC1 (stereo not given)	?	.	.	.	NNMT counter=?
CCN1CCC(n2cc(CNc3cc(Cl)c4ncc(C#N)c(Nc5ccc(F)c(Cl)c5)c4c3)nn2)CC1	2.5µM*	-2%	.	7%	NNMT counter=?
Cc1ccnc(N=C(N)N2CCN(c3cccc(C(F)(F)F)c3)CC2)c1	.	.	.	.	Sfp qHTS opt=?;Bsub HM489 growth=?;Sfp PPTase gel=1%;Sfp inh gel=1%;Sfp SAR2=36µM*;hGST A1-1 inh=?
COc1ccc(-n2cnc3cc(C(=O)N4CCCCC4)ccc32)cc1	?	.	.	.	HSD17B4 counter=-21%;ALDH1A1 counter=1.4µM*
O=C(c1ccc2c(c1)ncn2-c1ccccc1)N1CCCCC1	7%[57.5 µM]	.	.	.
Cc1ccc(-c2ccc(=O)n(CC(=O)N(C)C(C)c3cccs3)n2)cc1 (stereo not given)	-2%	.	.	.
OC[C@@]1(O)CO[C@@H](OC[C@H]2O[C@@H](Oc3c[nH]c4ccccc34)[C@H](O)[C@@H](O)[C@@H]2O)[C@@H]1O	-17%[29.8 µM]	.	.	.
Cc1cc(N2CCOCC2)cc2[nH]c(-c3c(NC[C@@H](O)c4cccc(Cl)c4)cc[nH]c3=O)nc12	?	-39%	.	?	NNMT counter=?
CNC(=O)c1ccccc1Nc1cc(Nc2ccc(N3CCOCC3)cc2OC)ncc1C(F)(F)F	-1%[57.5 µM]	.	.	.	NNMT counter=?
Fc1ccccc1CNCc1ccc(-c2ccnc3[nH]ccc23)cc1	?	.	.	.	NNMT counter=?
O=C1CCCC2=C1C(c1[nH]ncc1Cl)N=C(Nc1nc3cc(F)ccc3o1)N2 (stereo not given)	-2%	.	.	.
C=CC(=O)Nc1cccc(C)c1Nc1ncc2cc(-c3c(Cl)c(OC)cc(OC)c3Cl)ccc2n1	14%	.	.	.
